Assay outcomes deposited in PubChem by National Center for Advancing Translational Sciences (NCATS).
Shown are actives, neighbours in structure and some others; about 19% of the full set was active somewhere.
DT40 TDP1 CPT – qHTS for Inhibitors of human tyrosyl-DNA phosphodiesterase 1 (TDP1): qHTS in cells in presence of CPT. Potency, µM (top dose mostly 46.2 µM), inactives show at the top dose activity change, negative = growth inhibition, most hits filed as inhibitors. 420,000 tested, 12% active. chicken DT40 Tdp1-/-;hTDP1 cells + 20 nM CPT, ATP luminescence, 48 h; also: potency is read from the fitted curve at half-maximal effect; nearly all actives have a fitted effect of over 55% in size
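Chicken DT40 Tdp1-/- cells stably complemented with human TDP1 were seeded at 400 cells/well in medium containing 20 nM camptothecin, exposed to pin-transferred compounds, and grown at 37 °C for at least 48 hr. Viability was read as ATP luminescence.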
HT1080 IDH1KD tx – qHTS for induction of synthetic lethality in tumor cells producing 2HG: qHTS for the HT-1080-IDH1KD cell line. HT-1080 IDH1 knockdown viability, ATP luminescence, 48 h. Potency, µM (titrated, usually from 46.1 µM), without a hit: at the top dose activity, negative = toxicity, usual class: cytotoxic. 360,000 tested, 2% active. AID 686971, 2013;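 also: potency is read from the fitted curve at half-maximal effect; 0% = DMSO wells and -100% = cell-free medium wells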
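IDH1KD HT-1080 cells, 750/well, RPMI + 5% FBS; compound pinned after 2 h settling; 48 h, 37 °C; CellTiter-Glo luminescence; % activity normalised to DMSO and no-cell wells; curves fitted, classed by r2 and efficacy.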
HT1080-NT tox – qHTS for induction of synthetic lethality in tumor cells producing 2HG: qHTS for the HT-1080-NT fibrosarcoma cell line; 360,000 tested, 1.6% active; AID 686970, 2013; Potency, µM (highest dose often 46.1 µM), without a hit: at the top dose activity, negative = less viability, hits mostly cytotoxic; HT-1080-NT fibrosarcoma viability, CellTiter-Glo ATP luminescence, 48 h;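 also: NT is the 2HG producing partner of a matched IDH1 knockdown line; potency is read from the fitted curve at half-maximal effect; 0% = DMSO-treated cells and -100% = media-only wells without cells; nearly all actives have a fitted effect of over 55% in size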
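750 cells/well, RPMI + 5% FBS; 2 h settle, compound pin-transfer, 48 h at 37 degrees C. CellTiter-Glo 10 min RT, luminescence. Normalized to DMSO and media-only wells.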
uPA generation – qHTS for Inhibitors of Cell Surface uPA Generation. cell surface uPA generation assay, qHTS. AID 540303, 2011. 330,000 tested, 0.31% active. Potency, µM (series often up to 38.3 µM), for the others: at the top dose activity change, negative = inhibition, most hits filed as inhibitors; active = well fitted inhibition curve with a large enough effect; inconclusive = small, poorly fitted or top-dose-only effect; inactive = no such curve, though single readings can be large or run the other way; tested in mouse RAW 264.7 cells; also: potency is read from the fitted curve at half-maximal effect; nearly all actives have a fitted effect of over 55% in size
TDP1 cell noCPT – qHTS for Inhibitors of human tyrosyl-DNA phosphodiesterase 1 (TDP1): qHTS in cells in absence of CPT. DT40 Tdp1-/- hTDP1 cells, no CPT, ATP luminescence, 48 h. Potency, µM (doses to about 46.2 µM), inactives show at the top dose activity change, negative = growth inhibition, hits mostly inhibitors. 420,000 tested, 15% active. AID 686978, 2013; also: potency is read from the fitted curve at half-maximal effect; nearly all actives have a fitted effect of over 55% in size
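Cells were dispensed at 400 per well, compounds added by pin tool, plates incubated ≥48 hr at 37 °C, then CellTiter-Glo added for 30 min at room temperature before luminescence reading. Line: DT40 Tdp1-/- complemented with hTDP1; camptothecin omitted.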
IL1B secr inh – qHTS for Inhibitors of Inflammasome Signaling: IL-1-beta AlphaLISA Primary Screen; THP-1 LPS/ATP IL-1B secretion, AlphaLISA, 16 h; stronger effect = lower value; activity change, % at 57.5 µM; 360,000 tested, 4.7% active; AID 743279, 2014; in the data active = activity change below about -50%; inconclusive = mostly about -30% to -49%
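Secreted IL-1B measured by AlphaLISA bead assay after 16 h compound exposure of THP-1 cells; compounds (final up to 57.5 uM) added 1 h before LPS (250 ng/mL) and ATP (1.25 mM) stimulation; lower signal means less secretion.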
An asterisk follows results filed as active; ? = inconclusive; · = no result given. Unless noted, calls follow the shape of the dose curve; as a rule, active = well fitted curve in the direction sought with a large enough effect; inconclusive = small, poorly fitted or top-dose-only effect, or another doubt; inactive = no such curve, though single readings can be large; an effect the other way counts as inactive or inconclusive. Unless noted, % is scaled to controls: 0 for no effect and ±100 for the full control effect.

SMILES	DT40 TDP1 CPT	HT1080 IDH1KD tx	HT1080-NT tox	uPA generation	TDP1 cell noCPT	IL1B secr inh
Cc1cc(C)c2c(=O)cc(C(=O)Nc3ccccc3C(F)(F)F)oc2c1	0.0%	·	·	·	-18.4%	·
O=C(Nc1ccc2nc(C3CC3)n(Cc3ccc(F)cc3)c(=O)c2c1)c1ccco1	20µM*	-17.9%	-13.1%	-12.1%	?	-50.9*
O=C1N=C(N2CCN(c3ccccc3)CC2)S/C1=C/c1cccs1	-20.1%	-14.6%	-17.6%	3.2%	?	-58.2*
CN(C)/C=N/S(=O)(=O)c1ccc(Cl)c(Cl)c1	7.1%	5.1%	7.9%	-3.7%	3.0%	-17.2
COc1cccc(/C=N/NC(=O)c2ccoc2C)c1O	3.26µM*	9.2µM*	?	-1.5%	0.731µM*	262.9
Cc1cccc(OC(C)C(=O)N2CCC(c3nc4ccccc4o3)CC2)c1C (stereo not drawn)	?	·	·	·	23.1µM*	·
CC(OC(=O)C1CCN(c2ccc(C(F)(F)F)cn2)CC1)C(=O)c1ccccc1 (stereo not drawn)	?	-4.0%	-5.0%	-5.0%	?	3.3
c1ccc(-n2c3ccccc3c3ccccc32)cc1	?	-1.8%	19.4%	4.1%	?	13.8
CC(=O)Nc1ccc(NC(=O)CCC(=O)c2ccc(C)cc2)cc1	-10.5%	·	·	·	7.2%	·
O=C(c1ccc2c(Cl)c3c(nc2c1)CCCC3)N1CCN(c2cccc(C(F)(F)F)c2)CC1	-9.0%	·	·	·	-11.6%	·
c1ccc(-c2nc3ccccc3[nH]2)cc1	?	-8.4%	-16.0%	?	-17.7%	-22.5
CCn1c(=O)c([N+](=O)[O-])c(NC2CCS(=O)(=O)C2)c2ccccc21 (stereo not drawn)	-12.3%	20.9%	22.9%	-3.1%	-26.4%	15.9
CC1(C)C2CCC(CN)C1C2 (stereo not drawn)	14.2%	-0.1%	0.8%	·	2.1%	-3.2
CCOc1ccc(C(=S)N2CCCC2)c(OCC)c1	20.6µM*	5.9%	12.2%	-6.8%	?	8.1
c1cc2c3c(cccc3c1)NC1(CCCCC1)N2	18.4µM*	6.6%	-8.7%	-2.1%	18.4µM*	-5.0
Cc1ccc(-c2noc(-c3ccc(NC4CCCC4)c([N+](=O)[O-])c3)n2)cc1	-28.8%	·	·	·	-14.5%	·
COC(=O)c1ccc(-c2nc3ccccc3[nH]2)cc1	?	?	?	-7.7%	23.1µM*	-2.9
Cn1nc(C(F)(F)F)c(/C=N/OC(=O)c2ccccc2)c1Sc1ccc(Cl)cc1	23.1µM*	-20.8%	-27.7%	2.6%	23.1µM*	?
Cc1cccc(-n2ccnc2SCC(=O)Nc2nccs2)c1C	?	-6.2%	-7.1%	-4.9%	16.4µM*	7.3
CCCCCCCCNC(=O)c1cccnc1SCC(=O)Nc1ccc(OC)cc1OC	-26.2%	-1.1%	-4.3%	-11.8%	20.6µM*	14.7
CC(=O)c1cccc(NC(=S)NC(=O)CC(C)(C)C)c1	-7.9%	-20.2%	?	·	-12.6%	11.3
COc1ccc(-c2cnc(SCC(=O)Nc3cc(C)on3)n2Cc2ccco2)cc1	-17.4%	-20.1%	-9.4%	-8.2%	?	-13.0
CC(=O)Nc1ccc(-c2ccnc3c2CC(C)(C(=O)NCC2CC2)O3)cc1 (stereo not drawn)	-24.7%	13.4%	18.1%	·	?	17.7
COc1ccccc1CNS(=O)(=O)c1ccc2c(c1)CC(C)N2C(C)=O (stereo not drawn)	?	·	·	·	18.4µM*	·
